Results published in publication PMC9574860, “Chemical Toolkit for PARK7: Potent, Selective, and High-Throughput” (Journal of Medicinal Chemistry, 2022).
About 400 (5.1%) of roughly 7,900 compounds showed an effect of 50% or more. Many of the other results were omitted from the sample, so strong results are more common in it than they were.

What follows are molecules tested against Parkinson's disease protein 7 (PARK7/DJ1) (human, UniProt Q99497) (assay: primary screen, percent inhibition; read as competition with a fluorescent probe by fluorescence polarization; higher = more effect of the substance). Conditions: 100 µM.
Method: The screen was conducted using the conditions as described above in 1536-well plates (Corning 3724) with a reaction volume of 8 μL per well. The compound library containing 7887 covalent fragments was purchased at Enamine Ltd. and received as 100 mM DMSO stocks in 384 well LDV Echo plates (Labcyte LP-0200). Stock solutions of 0.26 μM PARK7 and 80 nM JYQ-107 were prepared. Using a Labcyte Echo550 acoustic dispenser, 8 nL of the DMSO stock solution of the library compounds was transferred from the source plates into the empty 1536-well screening plates to obtain a 100 μM final compound concentration. Next, PARK7 (6 μL, final concentration 0.2 μM) was dispensed using a Biotek MultiflowFX liquid dispenser and incubated for 2 h, followed by dispensing the probe JYQ-107 (2 μL, final concentration 20 nM). After 2 h incubation, the FP signal was recorded on a BMG Labtech PHERAstar plate reader (λex/em 480/520 nm). The relative loss of FP signal compared with reference controls was used to calculate the remaining enzyme activity.

Parkinson's disease protein 7 (PARK7/DJ1), sequence (Q99497 whole entry, looked up, the tested form may be a part): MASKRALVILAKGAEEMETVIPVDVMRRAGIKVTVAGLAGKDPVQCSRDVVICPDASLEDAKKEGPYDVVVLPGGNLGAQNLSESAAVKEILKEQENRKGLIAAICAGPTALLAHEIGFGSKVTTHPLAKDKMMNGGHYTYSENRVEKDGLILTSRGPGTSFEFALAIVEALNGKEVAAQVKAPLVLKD

Compound | Inhibition % [%]
N#Cc1ccc(N2CCCC(N3CCCCCC3)C2)cn1 (stereo not shown) | 5.26
c1ccc(N2CCN(CC3OCCO3)CC2)cc1 | 5.86
CC(=O)NCc1ccc(S(=O)(=O)NC(=O)CCl)cc1 | 3.06
O=C(CCl)Nc1nncs1 | 4.4
CC1(C)OB(c2ccc3ccc(N)cc3c2)OC1(C)C | 86.8
COCC(C)NS(=O)(=O)C=Cc1ccc(Cl)cc1 (stereo not shown) | 13.7
C=CC(=O)N1CCCC(c2ccc(F)c(F)c2)C1 (stereo not shown) | 9.29
C=CC(=O)NC(C)c1cnn(C)c1 (stereo not shown) | 5.67
O=S(=O)(F)c1ccc(S(=O)(=O)Nc2ccsc2)cc1 | 27.7
O=C(N1CCC1c1ccccc1)n1ccnc1 (stereo not shown) | 11.7
NC(=O)c1ccc(OCCCl)cc1 | -3.9
C#CC(=O)Cc1ccccc1 | 7.8
CC1CCN(C(=O)C=Cc2cn(C)c(=O)n(C)c2=O)CC1 | 10.9
O=C1NC(=O)C(CS(=O)(=O)F)N1 (stereo not shown) | 69.7
O=C(N1CCc2sccc2C1)n1ccnc1 | 15.4
Cc1cc(C)cc(NC(=O)CCl)c1 | 11.3
C=CC(=O)Nc1ccc2occc2c1 | 9.28
CCN1CCN(c2ccc(NC(=O)CCl)cc2)CC1.Cl | 37.8
Cn1cnc2ccc(S(=O)(=O)F)cc21 | 43.4
Cn1ncc(C(=O)O)c1C#N | 13.7
CN(CC(=O)Nc1ccccc1Cl)C(=O)CCl | 42.3
CC(=O)Nc1ccc(NC(=O)CCl)cc1 | 4.19
CC1(C)OB(c2ccc(C3CCC(=O)N3)cc2)OC1(C)C (stereo not shown) | 6.79
CC1CCC(N(C(=O)CCl)C2CC2)CC1 (stereo not shown) | 74.1
Sc1nncc2ccccc12 | 8.48
O=C(c1cccnc1S)N1CCOC2(CCCC2)C1 | 6.34

Compound | Inhibition % [%]
Cc1ccc(NC(=O)CN2CCSC2=O)cc1C | 1.36
C=CC(=O)NCC1CCN(c2ccncc2)CC1 | 15.3
C=CC(=O)NC1COCc2ccccc21 (stereo not shown) | 9.84
C=CC(=O)NCC1COC(=O)N1 (stereo not shown) | 13.5
COc1ccc(C(=O)CCl)cc1 | 3.52
C=CC(=O)N1CCCC(n2ccnn2)CC1 (stereo not shown) | 11.9
C=CC(=O)NCC1CC2(CCOCC2)CO1 (stereo not shown) | 5.16
O=S(=O)(F)c1ccc2cnccc2c1 | 86.1
O=C(c1cccs1)N1CCCCC1CCS(=O)(=O)F (stereo not shown) | 84.1
Cc1cc(C=C(C#N)C(=O)O)c(C)n1CC1CCCO1 (stereo not shown) | 11.7
CN(CCOc1ccccc1F)C(=O)CCl | 94.1
C=CC(=O)NC1CCC2(CC1)CC2(F)F (stereo not shown) | 3.45
CC(C)(C)OC(=O)N1CCOc2cccc(B3OC(C)(C)C(C)(C)O3)c2C1 | 3.79
O=C(Cc1cccc(C(F)F)c1)Nc1cccc(S(=O)(=O)F)c1 | 52
O=C(CCl)Nc1ccc(F)cc1F | 23.9
Cl.O=C(CCl)Nc1ccncc1 | 14.4
O=C(CCl)N1c2ccccc2OCC1c1ccccc1 (stereo not shown) | 28.9
O=C(CCl)Nc1ccc(-c2ccccc2)cc1 | 4.3
CC(C)n1ccnc1C(=O)CCl | 48.7
COc1ncc(B2OC(C)(C)C(C)(C)O2)cn1 | 4.41
C=CC(=O)N1CCN(C(=O)OCC(C)C)CC1 | 11.5
COc1ccc(CS(=O)(=O)F)cc1[N+](=O)[O-] | 18.4
C=CC(=O)Nc1ccc(OCC)c(CO)c1 | 4.38
CNC(=O)CNS(=O)(=O)C=Cc1ccc(Cl)cc1 | 0.98
C=CC(=O)N(CC)C1CCOC(C)(C)C1 (stereo not shown) | 8.38
CSC1(C(=O)Nc2cccc(S(=O)(=O)F)c2)CC1 | 101

Compound | Inhibition % [%]
CN(C(=O)CCl)c1ccc([N+](=O)[O-])cc1 | 93.5
C#CCN1CCN(c2oc(-c3ccco3)nc2C#N)CC1 | 53.7
CSc1ccc(C(=O)CCl)cc1 | 89.6
O=c1c2sccc2nc(S)n1CCCN1CCOCC1 | 1.46
CCc1nc(C(C#N)=Cc2cnn(C)c2)sc1C | 2.61
C=CC(=O)N1CCN(S(=O)(=O)CC)CC1 | 11.7
CCOc1ccc(S(=O)(=O)n2nc(C)cc2C)cc1 | 3.86
C=CC(=O)N1CCC(C(=O)N(C)c2ccccc2)C1 (stereo not shown) | 9.62
CC(CNc1nccnc1C#N)c1ccc(F)c(F)c1 (stereo not shown) | 22.4
Cc1nn(-c2ccccc2)c(C)c1CNC(=O)CCl | 13.2
O=C(O)C=CC(=O)Nc1ccc(F)c(Cl)c1 | 8.72
N#Cc1cnccc1S | 92.5
O=C(CCl)Nc1ccc(S(=O)(=O)N2CCOCC2)cc1 | 87.4
O=S(=O)(c1cc(Cl)ccc1Cl)n1ccnc1 | 7.81
N[C@@H]1CCN(C(=O)C=Cc2cc3ccccc3o2)C1 | 18.2
N#Cc1nc(N2CC(CF)C2)ccc1Cl | 3.54
O=C(CCl)NN(c1ccccc1)c1ccccc1 | 10.3
CN(C)S(=O)(=O)c1ccc(S)nc1 | 31.2
O=C(O)CNS(=O)(=O)C=Cc1ccccc1 | 84.3
Cn1nccc1NS(=O)(=O)c1cccc(S(=O)(=O)F)c1 | 89.5
O=C(CCl)Nc1ccc(OC(F)(F)F)cc1 | 86
C=CC(=O)N1CCCCC1c1noc(C2CC2)n1 (stereo not shown) | 29.3
O=C(CCl)NCc1cccc(Oc2ccccc2)c1 | 22.5
C=CC(=O)NCc1coc2ccccc12 | 7.72
COC(=O)c1cc([N+](=O)[O-])cc(B2OC(C)(C)C(C)(C)O2)c1C | 12.9
O=C(CCl)Nc1ccc(OCc2ccccc2)cc1 | 28.9

Compound | Inhibition % [%]
C=CC(=O)NCc1nnc2n1CCCC2C(F)(F)F (stereo not shown) | 8.99
O=C(CCl)N(Cc1ccco1)c1ccccc1 | 17.8
O=C(N[C@H]1CC[C@@H](CS(=O)(=O)F)C1)c1cccs1 (racemic) | 96.8
O=C(O)CNC(=O)C12CC3CC(CC(Cl)(C3)C1)C2 | 7.56
Cc1ccc(C=CC(=O)N2CC(=O)Nc3ccccc32)o1 | 15.2
C=CC(=O)N1CCC(c2cccc(C(F)(F)F)c2)C1 (stereo not shown) | 10.4
O=C(CN1CCSC1=O)Nc1ccc2[nH]ncc2c1 | 60.9
CCc1noc(CC)c1CNCc1ccccc1B(O)O | 2.29
Cc1nn(-c2ccccc2)c(C)c1NC(=O)CCl | 6.29
Cc1cccc(Oc2ccc(NC(=O)CCl)cc2)c1 | 81.6
N#Cc1ccc2cc(N)ccc2n1 | 101
O=C(CCl)Nc1ccc(Cl)cc1 | 60.3
CC1(C)OB(c2ccc(N)c(CO)c2)OC1(C)C | 7.71
CC1CC(N2CCc3c(nc(C4CC4)n3C)C2)C(=O)O1 (stereo not shown) | 5.37
O=C(CCl)NCc1ccc(F)cc1C(F)(F)F | 13.5
Cc1nnc(CN(C#N)c2ccc(F)c(Cl)c2)o1 | 5.26
COc1cccc(CNC(=O)n2ccnc2)c1 | 95.1
COc1c(C)cc(S(=O)(=O)n2nc(C)cc2C)c(C)c1C | 7.42
C=CC(=O)Nc1cn(C)nc1C(C)C | 8.9
CC(c1ccc(F)c(F)c1)N(C)C(=O)CCl (stereo not shown) | 92.5
C=CC(=O)NCc1cc2ccccc2s1 | 13.3
CC1CC(N2CCc3sccc3C2)C(=O)O1 (stereo not shown) | 13.9
CC(C)(C)OC(=O)c1cc2ccc(B3OC(C)(C)C(C)(C)O3)cc2[nH]1 | 7.8
Cc1[nH]c2ccccc2c1C(=O)CCl | 6.53
C=CC(=O)Nc1ccc2ccc(=O)n(C)c2c1 | 7.33
C=CC(=O)NCCN(C)C1CCCCC1 | 10.8

Compound | Inhibition % [%]
COc1cccc(CN(C)C(=O)CCl)c1 | 76.7
O=C(CCl)NCCc1ccsc1 | 27.9
C=CC(=O)NC(C)c1c(C)nn(CC(F)(F)F)c1C (stereo not shown) | 4.48
O=C(CCl)N1CCN(Cc2ccc3c(c2)OCCO3)CC1 | 15.8
O=C(CCl)Nc1ccc(N=Nc2ccccc2)cc1 | 5.15
CCn1cc(CCCl)cn1 | 5.4
O=C(NC1CCN(C2CCOC2=O)CC1)c1cccs1 (stereo not shown) | 7.52
O=C(CCl)NNC(=O)c1ccccc1 | -3.2
Cc1csc(NC(=O)CCN2C(=O)CCC2=O)n1 | 5.08
Cc1nc(NS(=O)(=O)c2ccc(S(=O)(=O)F)cc2)no1 | 22.7
CC(C)NC(=O)C(C#N)=Cc1ccccc1Cl | 6.2
COc1ccc2[nH]c(C)c(C(=O)CCl)c2c1 | 4.84
O=C(CCl)Nc1ccc2c(c1)OC1(CCCC1)O2 | 78.4
COCC(C)NC(=O)C(C#N)=Cc1occc1C (stereo not shown) | 5.2
C=CC(=O)N1CCC[C@H]1C(=O)NC | 4.18
COC(=O)c1ccc(Oc2ccc(C#N)nc2)cc1 | 6.29
COc1ccccc1-c1nnc(-c2ccc(S(=O)(=O)F)cc2)o1 | 9.83
O=C(CCl)c1ccc(O)c(O)c1 | 75.1
COC(=O)C1CC(S(=O)(=O)F)CN1C(=O)c1cccs1 (stereo not shown) | 11
O=C(CCl)Nc1ccc(Cl)cc1F | 49.7
C=CS(=O)(=O)c1ccccc1 | 9.43
C=CC(=O)NCc1ccc2c(c1)CCO2 | 9.41
Cn1c(SC2CCOC2=O)nc2ccccc21 (stereo not shown) | 12
CC1(C)OB(c2cncc(NS(=O)(=O)c3ccccc3)c2)OC1(C)C | 8.59
CC(c1cc2ccccc2o1)N(C)C(=O)CCl (stereo not shown) | 96.1
Cl.O=S(=O)(F)CC1CCCNC1 (stereo not shown) | 7.49
